Tau FP inhib: blocks human tau fibril formation measured by polarization. K18 P301L tau heparin fibrillization, Alexa594 FP, 6 h. Potency, µM (top dose mostly 57.7 µM), inactives show at the highest dose activity, negative = inhibition, most hits filed as inhibitors. 280,000 compounds, 0.39% hits. AID 1468; further: nearly all actives have a fitted effect of over 55% in size
Target sequence (P10636 561-689 P618L limits assumed): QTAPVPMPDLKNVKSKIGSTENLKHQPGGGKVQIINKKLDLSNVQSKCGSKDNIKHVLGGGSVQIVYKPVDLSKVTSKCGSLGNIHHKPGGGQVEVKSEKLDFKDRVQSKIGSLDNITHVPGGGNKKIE
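Compound effects on tau fibrillization are measured by Alexa 594 fluorescence polarization (ex 555, em 632 nm). K18 P301L tau is used at 15 uM with 0.24 uM labeled tracer, and 20 uM heparin induces aggregation over 6 hr at 37 C.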
TRb-SRC2 inh: inhibitors of human thyroid hormone receptor beta-SRC2 interaction | P10828 | TRbeta-SRC2 peptide binding, fluorescence polarization; receptor liganded with 1 µM T3 | Potency, µM (series often up to 106 µM), without a hit: at the top dose activity change, negative = inhibition, hits mostly inhibitors | 280,000 compounds, 0.065% hits | AID 1469;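 further: plate controls were bound peptide for no effect and peptide without receptor for full effect; nearly all actives have a fitted effect of over 50% in size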
Target sequence (P10828 whole entry, looked up): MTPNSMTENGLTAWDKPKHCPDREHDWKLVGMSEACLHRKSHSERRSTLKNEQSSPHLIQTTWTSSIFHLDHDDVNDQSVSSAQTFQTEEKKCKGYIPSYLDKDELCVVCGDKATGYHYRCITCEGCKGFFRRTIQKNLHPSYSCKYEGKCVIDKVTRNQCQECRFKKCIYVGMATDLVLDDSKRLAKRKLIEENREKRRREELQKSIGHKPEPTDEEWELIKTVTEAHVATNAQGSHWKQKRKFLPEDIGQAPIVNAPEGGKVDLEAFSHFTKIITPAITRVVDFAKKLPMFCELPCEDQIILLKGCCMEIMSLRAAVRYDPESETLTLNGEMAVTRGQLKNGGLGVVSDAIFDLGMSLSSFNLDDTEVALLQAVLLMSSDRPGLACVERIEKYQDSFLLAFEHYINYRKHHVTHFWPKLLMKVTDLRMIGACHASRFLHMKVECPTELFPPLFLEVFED
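Polarization signal, normalized between peptide-alone and full complex controls, measured compound effects on T3-liganded human TRb LBD (0.6 uM) binding 20 nM Texas Red SRC2 peptide after 5 hr.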
Tau fluor cs: counter-screen for tau fibril formation inhibitors | tau K18 P301L Alexa594 fluorescence, heparin fibrillization | Potency, µM (highest dose often 57.7 µM), without a hit: at the highest dose activity change, negative = decrease | 280,000 compounds, 0.93% hits; further: nearly all actives have a fitted effect of over 55% in size
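Human K18 P301L tau (15 uM unlabeled plus 0.24 uM Alexa 594-labeled, final) in 100 mM sodium acetate pH 7 was mixed with compound and 20 uM heparin and incubated 6 hr at 37 C.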
TexasRed fluor: Texas Red fluorescence interference in TRb-SRC2 counter-screen; TRb/SRC2 Texas Red total fluorescence interference; Potency, µM (titrated, usually from 106 µM), without a hit: top-dose fluorescence change, negative = quenching; 280,000 compounds, 0.29% hits; active means well fitted curve in either direction with a large enough effect; inconclusive means small, poorly fitted or top-dose-only effect
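Human TRβ ligand-binding domain (0.6 uM) and Texas Red SRC2 peptide (20 nM) in Tris buffer with 1 uM T3 and 5% DMSO were incubated with pinned compound for 5 hr at ambient temperature. Total fluorescence was computed as S + 2P (555/632 nm).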
Tau ThT inhib: blocks human tau fibril formation measured by thioflavin T. P10636. recombinant tau K18 P301L (four-repeat tau fragment), heparin-induced fibrillization, ThT fluorescence. Potency, µM (series often up to 57.4 µM), for inactives: top-dose activity, negative = inhibition, hits mostly inhibitors. 270,000 compounds, 2.1% hits. AID 1460; further: nearly all actives have a fitted effect of over 55% in size
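K18 P301L tau (15 uM + 0.24 uM Alexa 594-tagged), heparin 20 uM, NaOAc pH 7, 6 h 37 C; ThT 30 uM, 1 h RT, ex 450/em 510 nm.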
GoLoco inh red: blocks human Gai1 binding to RGS12 GoLoco peptide, red readout. P63096. Gai1:RGS12 GoLoco peptide FP, rhodamine, 10 min. Potency, µM (top dose mostly 61.6 µM), for inactives: at the highest dose activity, negative = inhibition, hits mostly inhibitors. 230,000 compounds, 0.44% hits. AID 880; active means well fitted inhibition curve with a large enough effect, not every such curve was filed as active; inactive means no such curve, though single readings can be large or run the other way; further: nearly all actives have a fitted effect of over 30% in size
The depositor's hits bear a star; ? = inconclusive; . = no result given; [ ] = remark or other dose. Sampled rows, rich in hits. Any-hit rate of the full collection: about 3.2%. Unless noted, the call rests on the fitted dose curve; in most records, active means well fitted curve in the direction sought with a large enough effect; inconclusive means small, poorly fitted or top-dose-only effect, or another doubt; inactive means no such curve, though single readings can be large; an effect the other way counts as inactive or inconclusive. Unless noted, on the % scale 0 is the no-effect control and ±100 the full control effect; potency means the concentration at half of the fitted maximal effect.

SMILES	Tau FP inhib	TRb-SRC2 inh	Tau fluor cs	TexasRed fluor	Tau ThT inhib	GoLoco inh red
O=C(/C=C/c1ccccc1)c1ccc(O)cc1O	?	?	-25.0%	-7.3%	?	-1.7%
O=C1C2=C(Nc3ccccc3SC2c2ccco2)c2ccccc21 (stereo unspecified)	?	3.3%	15.8µM*[quencher]	-3.4%	12.6µM*	25.3%
CC1CCN(c2ccc(/C=N/n3nnnc3N)cc2[N+](=O)[O-])CC1	-9.1%	-1.8%	-17.8%	-5.2%	?	5.3%
COC(=O)c1cc(C)nc(Sc2ccccc2N)n1	?	-2.2%	?	-2.0%	28.2µM*	-18.3%
O=C(Nc1ccc(O)c2c(=O)cc(-c3ccccc3Cl)oc12)c1cc(Cl)cc(Cl)c1	.	2.6%	.	-2.1%	.	.
[C-]#[N+]/C(C#N)=C\c1cc(C(C)(C)C)c(O)c(C(C)(C)C)c1	?	-2.6%	?	-2.7%	25.1µM*	2.2%
O=[N+]([O-])c1ccc(O)c(C=Nc2ccc3nc(-c4ccccc4)[nH]c3c2)c1	10.8%	-12.0%	-28.6%	-4.3%	?	22.6%
CCCCCCCCCCCC(=O)OC	.	-1.7%[201 µM]	.	1.3%[201 µM]	.	.
CCCn1c2ccccc2c2cnn(CC(=O)Nc3cc(C)c(Cl)cc3OC)c(=O)c21	1.7%	-3.9%	-7.9%	20µM*[quencher]	-2.9%	.
O=[N+]([O-])c1ccc(N/N=C/c2c[nH]c3ccccc23)cc1	?	-0.9%	7.94µM*[quencher]	-4.5%	3.16µM*	88.3%
O=C1Nc2ccc([N+](=O)[O-])cc2OC1CCN1CCN(c2ccccc2)CC1 (stereo unspecified)	0.7%	-7.1%	-22.7%	-0.1%	10µM*	3.3%
Cc1cc(C)cc(OCCSc2nc3ccc(NC(=O)c4cccs4)cc3s2)c1	7.08µM*	9.7%	?	-19.6%	7.3%	.
CCCCc1nc2c(c3c1C[C@H](C)OC3)CN(C(=O)Cc1cccc(OC)c1)CC2	4.1%[11.6 µM]	3.5%[11.2 µM]	-7.1%[11.6 µM]	-5.3%[11.2 µM]	-4.2%[11.5 µM]	3.9%[14.2 µM]
C[C@H](NC(=O)[C@@H](N)Cc1ccc(O)cc1)C(=O)NCC(=O)N[C@H]1CSSC[C@@H](C(=O)O)NC(=O)[C@H](CO)NC(=O)[C@H]([C@@H](C)O)NC(=O)[C@H](Cc2ccccc2)NC(=O)[C@H]([C@@H](C)O)NC(=O)[C@H](CCCCN)NC(=O)[C@H](Cc2c[nH]c3ccccc23)NC(=O)[C@H](Cc2ccccc2)NC(=O)[C@H](Cc2ccccc2)NC(=O)[C@H](CC(N)=O)NC(=O)[C@H](CCCCN)NC1=O	.	0.6%	.	2.6%	.	.
Nc1nc(Nc2cccc(Cl)c2)sc1C(=O)c1ccc(F)cc1	?	4.6%	8.91µM*[quencher]	-4.4%	?	.
N#CC1=C(N)Oc2ccc3ccc(O)cc3c2C1c1ccsc1 (stereo unspecified)	15.5%	-13.5%	-26.6%	22.4%	-6.6%	12.6µM*
CCOC(=O)c1c(N)n(-c2ccc(N)cc2)c2nc3ccccc3nc12	5.3%	1.7%	-12.2%	-14.3%	?	8.9%
Cc1ccc2c(c1)/C(=C/c1ccco1)C(=O)N2	2.6%	-0.6%	-21.4%	-1.4%	11.2µM*	8.1%
C/C(=N\NC(=O)c1cc2ccccc2cc1O)c1cc2ccccc2o1	5.9%	?	?	39.8µM*[quencher]	3.55µM*	25.1µM*
O=C(/C=C/c1ccc(/C=C/C(=O)Nc2ccc(C3=NCCN3)cc2)cc1)Nc1ccc(C2=NCCN2)cc1	.	3.3%	.	-12.1%	.	.
COc1ccc(C(C)(C)C)cc1NC(=O)Nc1ccc2c(c1)OCO2	?	1.2%	14.1µM*[quencher]	1.2%	?	-5.7%
CCOc1ccc(C2CC(=O)NC(NC(=O)c3ccc(C)cc3)=N2)cc1 (stereo unspecified)	2.8%	3.0%	-1.3%	-19.3%	-0.6%	.
COc1ccc(-c2nc(-c3ccccn3)ncc2S(C)(=O)=O)cc1	-3.9%	-2.9%	-0.7%	1.2%	-3.1%	4.4%
COc1ccc2[nH]c3c(N4CCN(Cc5ccc6c(c5)OCO6)CC4)ncnc3c2c1	?	-9.7%	20µM*[quencher]	-4.3%	?	.
CC1=CC2C(=O)c3cccc(O)c3C(=O)C2C(O)=C1 (stereo unspecified)	-9.6%	-2.3%	?	-0.5%	?	-3.3%
SMILES	Tau FP inhib	TRb-SRC2 inh	Tau fluor cs	TexasRed fluor	Tau ThT inhib	GoLoco inh red
CCOc1ccc(NC(=S)NNC(=S)Nc2cccc(C(F)(F)F)c2)cc1	?	1.9%	28.2µM*[quencher]	-4.1%	31.6µM*	8.5%
CCOC(=O)N1CCc2c(sc(NCc3ccc(OC)c(Br)c3)c2C(=O)Nc2cc(OC)ccc2OC)C1	-2.0%	-3.3%	?	-4.2%	14.1µM*	.
CCCNC(=O)C1CCN(c2ncnc3c2nc2n3CCCCC2)CC1	-3.5%	1.3%	0.9%	3.6%	-2.9%	.
CC1(C)C(=O)Nc2ccccc2N1C(=O)CSc1nc(-c2ccccc2)cs1	0.7%	-8.1%[53 µM]	5.4%	31.6µM*[quencher]	6.3%	17.8%
Cc1ccccc1NC(=O)c1ccc(Cl)c(S(=O)(=O)N2CCCCCC2)c1	-2.7%	?	-15.2%	0.794µM*[quencher]	-3.4%	.
O=C(O)c1cccc(NC(=O)c2cccc(S(=O)(=O)Nc3cccc(C(=O)O)c3)c2)c1	-11.8%	-7.2%	-1.9%	-5.0%	-0.6%	.
CCOC(=O)N1CCC2(CC1)C(C#N)=C(N)Oc1n[nH]c(C)c12	1.0%	-13.6%	-8.3%	1.1%	-10.3%	-1.5%
O=C(Nc1cc(Cl)cc(Cl)c1)c1ccc(F)c(S(=O)(=O)NCc2ccccc2Cl)c1	8.91µM*	5.5%	?	-3.2%	3.6%	.
O=C1CN(C(=O)CSc2nc(-c3ccccc3)cs2)c2ccccc2N1	6.6%	1.0%	-20.4%	1.4%	-5.7%	12.3%
COCCN(CCOC)c1nc(C)nc2c1nc(-c1ccccc1)n2CCN1CCCC1	3.7%	4.2%	-1.8%	-1.8%	-2.5%	2.5%
N#CC(C#N)=C1C=CC=CN1/C(=C\c1ccco1)C(=O)c1ccc(Cl)cc1	28.2µM*	11.5%	?	-10.1%	22.4µM*	-9.4%
Cc1cc(C)n(CCc2nc(-c3ccco3)cs2)n1	?	7.0%	-22.2%	-2.3%	35.5µM*	6.4%
Nc1nc(N)c(N=Nc2ccc(Cl)cc2)c(=O)[nH]1	8.2%	-3.7%	-2.2%	-1.5%	?	1.8%
Cc1nc(N=Nc2ccc(O)cc2)n[nH]1	-6.8%	-0.1%	-2.3%	-1.5%	-14.3%	-15.7%
CCOc1cc(/C=N/NC(=O)c2cccc([N+](=O)[O-])c2)ccc1OS(=O)(=O)c1ccccc1	-8.5%	-0.7%	14.1µM*[quencher]	-2.3%	-16.8%	3.1%
C[C@@H]1C[C@](C)(C(=O)c2ccco2)C=C1c1ccco1	-8.1%	3.0%	-2.8%	-1.0%	-17.8%	-0.9%
COc1cccc(CC(=O)Nc2ccc3nc(N4CCC(C)CC4)cc(C)c3c2)c1	?	-2.8%	14.1µM*[quencher]	-1.7%	?	.
